Consider 14 molecules from PubChem BioAssay (NCI).

The panel holds about 79,000 compounds, 15% with a hit somewhere; the sample as a whole holds those more often. A number with no mark means an inactive call. Calls of active or inactive are those of the source. No stated cut-off is given here; in the data, active means growth inhibition above about 70%; inactive means the rest.

The assay is described as follows: NCI Yeast Anticancer Drug Screen. Data for the mec2-1 strain (AID 157). Particulars: S. cerevisiae mec2-1 strain, active compounds read high. How it is done: Growth inhibition of yeast strains with defined genetic alterations is measured as a screen for potential anti-cancer activity. Selected strains with alterations in DNA damage repair or cell cycle control were exposed to compounds and growth inhibition was measured relative to vehicle treated controls. The strain used in this assay is mec2-1

[1] abbreviates: at 5.0 µM (retest, dose inferred, filed as 0.5).
The mark [2] stands for this setting: at 50.0 µM (retest, dose inferred, filed as 5.0).

Take `COC(=O)c1ncc(Cl)cc1Cl`: the growth inhibition under setting [1] is 0%, the growth inhibition under setting [2] was -7% and the growth inhibition (at 50.0 µM) was 39.8%.

As for `N#CC(C#N)C(C#N)c1ccc(Cl)c(Cl)c1` (configuration not stated), the growth inhibition by setting is: under setting [1], 72% (active); under setting [2], 100% (active); (at 50.0 µM) 99.7% (active).

For `CCN(CC)CCN1C(=O)c2c(c3c4cccc(Cl)c4n(C4OC(CO)C(OC)C(O)C4O)c3c3[nH]c4c(Cl)cccc4c23)C1=O` (configuration not stated), the growth inhibition is, setting by setting: under setting [1], 56%; under setting [2], 98% (active); (at 50.0 µM) 87.3% (active).

With `O=C(Oc1cccc2cccnc12)c1ccccc1`, the growth inhibition under setting [1] is -22%, the growth inhibition under setting [2] was 98% (active) and the growth inhibition (at 50.0 µM) was 97% (active).

As to `O=C1C2=C(Nc3cc([N+](=O)[O-])ccc3N2)OC1c1c2ccccc2cc2ccccc12` (configuration not stated), the growth inhibition was 70% (active) under setting [1], 99% (active) under setting [2] and 66.4% (at 50.0 µM).

With `Cc1ccc(S(=O)(=O)Nc2ccc3c(c2)C(=O)c2ccccc2-3)cc1`, the growth inhibition by setting is: under setting [1], 6%; under setting [2], 93% (active); (at 50.0 µM) 91.4% (active).

As for `CC(=O)OC1CCC23COC(CC(C)C2C)C3(Br)C1` (configuration not stated), the growth inhibition runs as follows: under setting [1], 13%; under setting [2], 8%; (at 50.0 µM) 4.2%.

Take `O=C1OCc2cccc3cccc1c23`: the growth inhibition under setting [1] is 9%, the growth inhibition under setting [2] is 43% and the growth inhibition (at 50.0 µM) is 38.6%.

With `CCOC(=O)C1SC(=Nc2ccc(Cl)cc2)N=C1C` (configuration not stated), the growth inhibition was 27% under setting [1], 37% under setting [2] and 91.7% (active) (at 50.0 µM).

For `CCCCCCCC/C=C\CCCCCCCCN1CCOCC1`, the growth inhibition is, setting by setting: under setting [1], 0%; under setting [2], -2%; (at 50.0 µM) 99.3% (active).

As for `CC(=O)c1cc(-c2ccccc2)nc2ccccc12`, the growth inhibition is, setting by setting: under setting [1], -29%; under setting [2], 84% (active); (at 50.0 µM) 94.1% (active).

Take `CN(C)CCCNc1ccc2c(=O)n(CCN(C)C)c(=O)n3c4ccccc4c(=O)c1c23`: the growth inhibition was 29% under setting [1], 33% under setting [2] and 55% (at 50.0 µM).

Consider `COc1ccc(C(C#N)=C2C=CC(=NOC(=O)Nc3ccccc3)C=C2)cc1`, for which the growth inhibition under setting [1] was 28%, the growth inhibition under setting [2] is 92% (active) and the growth inhibition (at 50.0 µM) was 93.1% (active).

In the case of `N#[N+]c1ccc2c(S(=O)(=O)Oc3ccc(C(=O)c4ccccc4)c(OS(=O)(=O)c4cccc5c([O-])c([N+]#N)ccc45)c3)cccc2c1[O-]`, the growth inhibition is, setting by setting: under setting [1], -7%; under setting [2], 33%; (at 50.0 µM) 85.3% (active).
